Results taken from PubChem BioAssay.
For part of these data: Entries with a potency or affinity are not part of this list. Activity calls are given as the source filed them.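 Rule for the calls, unless noted: active = primary screen inhibitor hit that blocks the TRPC4 channel at some tested dose, yielding a dose curve; inactive = the rest.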

Assays:
[1] = tested on: TRPC4 beta (transient receptor potential cation channel C4), mouse; assay: activators of mouse TRPC4 channel, confirmation, cell-based, Fluo4 calcium, HEK293 TRPC4beta/mu-opioid, duplicates, 10 µM (AID 2426;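 active = fluorescence ratio normalized to control raised more than 50% in primary screen plus both repeat runs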;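 for activation: percent rise of integrated ratio over buffer wells lacking compound which define 0%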); settings: Fluo4 calcium fluorescence, at 10 µM; hits give high values
[2] = tested on: transient receptor potential cation channel C4 beta (TRPC4), mouse; assay: activators of mouse TRPC4 channel, confirmation, cell-based, second round, Fluo4, HEK293 TRPC4beta/mu-opioid, 1 µM (AID 2461;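 active = primary screen active and over 50% activation in each of two duplicate runs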); settings: Fluo4 calcium fluorescence, at 1 µM; hits give high values
[3] = tested on: TRPC4 (transient receptor potential cation channel C4 beta), mouse; assay: positive allosteric modulators of mouse TRPC4, confirmation, cell-based, second round, Fluo-4, HEK293 TRPC4beta/mu-opioid, 1 µM (AID 2554;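 active = primary screen hit whose fluorescence ratio, in both repeats, exceeds the weak agonist control mean by 3 SD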); settings: DAMGO EC20, Fluo-4 calcium flux, at 1 µM; hits give high values
[4] = tested on: TRPC4 beta (transient receptor potential cation channel C4), mouse; assay: positive allosteric modulators of mouse TRPC4, confirmation, cell-based, Fluo-4, HEK293 TRPC4beta/mu-opioid (AID 2555;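 active = primary screen hit whose calcium fluorescence ratio, in both repeats, exceeds the weak agonist control mean by 3 SD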); settings: DAMGO EC20, Fluo-4 calcium flux, at 10 µM; hits give high values
[5] = target: Short transient receptor potential channel 4 (Mus musculus) (UniProt Q9QUQ5); assay: inhibitors of mouse TRPC4 channel, confirmation, cell-based, Fluo4, HEK293 TRPC4beta/mu-opioid (AID 2636;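 active = calcium signal cut by more than 3 SD below the full-agonist control yet still positive, in both repeats and the earlier primary screen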); settings: DAMGO, Fluo4 calcium flux, at 10 µM; hits give high values
Sequence of Short transient receptor potential channel 4 (Mus musculus) (Q9QUQ5 whole entry, looked up): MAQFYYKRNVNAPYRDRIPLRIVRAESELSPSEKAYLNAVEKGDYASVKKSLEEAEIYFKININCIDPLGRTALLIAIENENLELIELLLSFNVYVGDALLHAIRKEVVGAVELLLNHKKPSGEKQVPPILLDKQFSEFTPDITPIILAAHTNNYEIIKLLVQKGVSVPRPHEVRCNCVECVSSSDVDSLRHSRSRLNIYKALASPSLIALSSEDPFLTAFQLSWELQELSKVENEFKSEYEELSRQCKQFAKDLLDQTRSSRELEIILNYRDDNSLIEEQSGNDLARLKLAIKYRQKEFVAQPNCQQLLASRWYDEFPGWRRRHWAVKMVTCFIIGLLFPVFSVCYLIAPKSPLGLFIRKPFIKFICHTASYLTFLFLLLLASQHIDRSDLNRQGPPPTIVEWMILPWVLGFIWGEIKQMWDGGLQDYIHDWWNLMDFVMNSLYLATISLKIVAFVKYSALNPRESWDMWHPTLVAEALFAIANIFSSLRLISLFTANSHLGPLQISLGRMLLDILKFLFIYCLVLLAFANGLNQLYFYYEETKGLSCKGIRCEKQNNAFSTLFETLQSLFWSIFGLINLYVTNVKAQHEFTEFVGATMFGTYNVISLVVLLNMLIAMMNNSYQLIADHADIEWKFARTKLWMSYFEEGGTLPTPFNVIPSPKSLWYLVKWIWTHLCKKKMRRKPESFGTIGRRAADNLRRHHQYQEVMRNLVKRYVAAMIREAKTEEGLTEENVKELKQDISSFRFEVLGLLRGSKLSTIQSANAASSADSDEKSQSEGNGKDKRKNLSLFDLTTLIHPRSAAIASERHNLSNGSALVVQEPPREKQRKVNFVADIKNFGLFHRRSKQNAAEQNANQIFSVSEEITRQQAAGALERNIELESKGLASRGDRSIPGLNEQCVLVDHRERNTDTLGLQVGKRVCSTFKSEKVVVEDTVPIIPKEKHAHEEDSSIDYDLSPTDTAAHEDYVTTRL

[6] = target: Short transient receptor potential channel 4 (Mus musculus) (UniProt Q9QUQ5); assay: inhibitors of mouse TRPC4 channel, confirmation, cell-based, second round, Fluo4, HEK293 TRPC4beta/mu-opioid, 1 µM (AID 2637;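 active = calcium signal ratio cut to more than 3 SD under the fully stimulated control mean yet still positive, in both repeats and the primary screen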;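 for inhibition: percent of integrated ratio relative to wells lacking test compound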); settings: Fluo4 calcium flux, DAMGO, at 1 µM; hits give high values
[7] = target: Short transient receptor potential channel 4 (Mus musculus) (UniProt Q9QUQ5); assay: mouse TRPC4 channel activators, dose response, cell-based, HEK293 TRPC4/mu-opioid, Fluo-4 calcium (AID 434937;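 active = primary screen activator hit with a dose response curve and TRPC4 channel activation at any tested dose; inactive = no activation, no dose response, or not a primary hit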)
[8] = target: Short transient receptor potential channel 4 (Mus musculus) (UniProt Q9QUQ5); assay: TRPC4 positive allosteric modulators, dose response, cell-based, HEK293 TRPC4/mu-opioid, Fluo-4 calcium, EC20 DAMGO (AID 434941;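 active = earlier screen potentiator hit that boosts the TRPC4 ion channel at some dose, with a dose response; inactive = no potentiation, no dose response, or not a prior hit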;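 note: calcium entry triggered by an EC20 dose of DAMGO at the co-expressed mu-opioid receptor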)
[9] = target: Short transient receptor potential channel 4 (Mus musculus) (UniProt Q9QUQ5); assay: mouse TRPC4 channel inhibitors, dose response, cell-based, HEK293 TRPC4/mu-opioid, Fluo-4 calcium (AID 434942)
[10] = target: Short transient receptor potential channel 6 (Mus musculus) (UniProt Q61143); assay: inhibition of mouse TRPC6 channel, confirmation, selectivity assay for TRPC4 inhibitor project, cell-based, HEK293, membrane potential dye, duplicate (AID 434948;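 active = active in primary screen and both duplicates, each dropping signal beyond three positive-control SD with fluorescence still positive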); settings: HEK293 TRPC6, membrane potential dye fluorescence, at 10 µM, stimulated with maximal-effect acetylcholine; hits give high values
Sequence of Short transient receptor potential channel 6 (Mus musculus) (Q61143 whole entry, looked up): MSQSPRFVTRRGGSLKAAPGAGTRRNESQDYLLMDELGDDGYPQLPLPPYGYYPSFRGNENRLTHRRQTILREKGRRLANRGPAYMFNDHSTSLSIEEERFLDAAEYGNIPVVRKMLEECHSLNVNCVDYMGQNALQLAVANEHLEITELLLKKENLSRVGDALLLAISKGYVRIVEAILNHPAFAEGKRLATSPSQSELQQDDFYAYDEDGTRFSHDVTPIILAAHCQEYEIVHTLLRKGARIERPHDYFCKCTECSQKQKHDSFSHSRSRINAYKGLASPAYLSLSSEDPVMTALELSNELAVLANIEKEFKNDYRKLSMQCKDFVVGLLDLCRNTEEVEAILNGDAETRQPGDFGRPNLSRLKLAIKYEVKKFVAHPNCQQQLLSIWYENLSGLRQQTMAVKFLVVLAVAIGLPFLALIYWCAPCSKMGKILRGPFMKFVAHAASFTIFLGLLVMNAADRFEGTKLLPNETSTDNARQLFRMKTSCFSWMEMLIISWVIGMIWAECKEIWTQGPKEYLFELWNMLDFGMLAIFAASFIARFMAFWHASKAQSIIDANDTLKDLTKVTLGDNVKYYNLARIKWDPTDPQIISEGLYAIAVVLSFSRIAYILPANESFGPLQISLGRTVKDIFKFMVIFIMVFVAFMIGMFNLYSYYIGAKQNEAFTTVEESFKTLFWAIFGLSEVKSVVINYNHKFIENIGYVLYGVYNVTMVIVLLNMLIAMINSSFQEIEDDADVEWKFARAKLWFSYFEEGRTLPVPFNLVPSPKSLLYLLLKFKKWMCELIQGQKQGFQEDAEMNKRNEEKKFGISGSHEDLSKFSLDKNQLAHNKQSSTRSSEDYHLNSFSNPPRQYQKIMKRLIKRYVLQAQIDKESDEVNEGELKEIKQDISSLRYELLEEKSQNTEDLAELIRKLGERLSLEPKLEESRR

[11] = target: Short transient receptor potential channel 6 (Mus musculus) (UniProt Q61143); assay: activation of mouse TRPC6 channel, confirmation, selectivity assay for TRPC4 activator project, cell-based, HEK293, membrane potential dye, duplicate (AID 434950;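 active = membrane potential signal rise above negative control mean plus 3 SD in both duplicates, also active in the earlier TRPC4 screen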); settings: HEK293 TRPC6, membrane potential fluorescence, at 10 µM; hits give high values
[12] = target: Short transient receptor potential channel 6 (Mus musculus) (UniProt Q61143); assay: TRPC6 potentiation by TRPC4 potentiator hits, confirmation, selectivity assay for TRPC4 potentiator project, HEK293 cells, membrane potential dye, duplicate (AID 434952;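 active = compound raising the membrane signal above positive-control mean plus 3 SD in both repeats, and a primary screen hit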); settings: HEK293 TRPC6, membrane potential dye fluorescence, at 10 µM, maximal acetylcholine added after compound; hits give high values
[13] = target: Short transient receptor potential channel 4 (Mus musculus) (UniProt Q9QUQ5); assay: calcium flux activators in TRPC4/5HT1a cells, counter-screen for TRPC4 activator project, cell-based, second counter screen, HEK293 TRPC4/5HT1a, Fluo-4 (AID 434977;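 active = calcium signal rise above buffer-control mean plus 5 SD in both duplicates, and also a hit in the primary screen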;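 for activation: plate controls were assay buffer for no effect and maximal serotonin response for full effect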); settings: Fluo-4 calcium flux, at 10 µM; hits give high values
[14] = calcium flux inhibitors in TRPC4/5HT1a cells, confirmation, counter-screen for TRPC4 inhibitor project, cell-based, second counter screen, HEK293 TRPC4/5HT1a, Fluo-4 (AID 434978;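 active = primary screen active whose calcium signal fell more than 3 SD beyond the full-serotonin control mean in both duplicate plates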;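 note: serotonin given first at submaximal then at maximal dose after compound preincubation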); settings: Fluo-4 calcium flux, at 10 µM, serotonin added to trigger calcium flux; hits give high values
[15] = tested on: TRPC4 (mouse), co-expressed with 5HT1a in HEK293; assay: calcium flux potentiators in TRPC4/5HT1a cells, confirmation, counter-screen for TRPC4 potentiator project, cell-based, second counter screen, HEK293 TRPC4/5HT1a, Fluo-4 (AID 434979;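 active = signal rise over 3 SD above mean of control wells given weak agonist, in both repeats and first screen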); settings: Fluo-4 calcium flux, at 10 µM, serotonin added at its EC20 dose; hits give high values
[16] = calcium flux activation in mu-opioid HEK293 cells, confirmation, counter-screen for TRPC4 activator project, cell-based, HEK293 mu-opioid receptor line (AID 449723;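 active = hit in primary screen, with calcium signal over 5 SD above buffer well mean in both duplicates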;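 note: counter screen cells carry the mu-opioid receptor alone and lack TRPC4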); settings: Fluo-4 calcium fluorescence, at 10 µM; hits give high values
[17] = calcium flux enhancement in mu-opioid HEK293 cells, confirmation, counter-screen for TRPC4 allosteric potentiator project, cell-based, HEK293 mu-opioid receptor line (AID 449724;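 active = calcium signal rise more than 3 SD above the low-dose agonist control mean, in both duplicate plates and the primary screen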); settings: Fluo-4 calcium flux, at 10 µM, compound added before EC20 DAMGO stimulus; hits give high values

CCOc1cc(/C=C2\CN(CC)C/C(=C\c3ccc(O)c(OCC)c3)C2=O)ccc1O
inactive: outcome [1] | outcome [2] | outcome [3] | outcome [4] | outcome [5] | outcome [6] | outcome [7] | outcome [8] | outcome [9] | outcome [10] | outcome [11] | outcome [12] | outcome [13] | outcome [14] | outcome [15] | outcome [16] | outcome [17]

C=CCOc1ccc(Br)cc1/C=N/O
inactive: outcome [1] | outcome [2] | outcome [3] | outcome [4] | outcome [5] | outcome [6] | outcome [7] | outcome [8] | outcome [9] | outcome [10] | outcome [11] | outcome [12] | outcome [13] | outcome [14] | outcome [15] | outcome [16] | outcome [17]

FC(F)(F)COc1nc(N2CCCCC2)nc(N2CCNCC2)n1
inactive: outcome [1] | outcome [2] | outcome [3] | outcome [4] | outcome [5] | outcome [6] | outcome [7] | outcome [8] | outcome [9] | outcome [10] | outcome [11] | outcome [12] | outcome [13] | outcome [14] | outcome [15] | outcome [16] | outcome [17]

O=C(c1ccccc1)C1CCc2occc2C1=O (stereo not given)
inactive: outcome [1] | outcome [2] | outcome [3] | outcome [4] | outcome [5] | outcome [6] | outcome [7] | outcome [8] | outcome [9] | outcome [10] | outcome [11] | outcome [12] | outcome [13] | outcome [14] | outcome [15] | outcome [16] | outcome [17]

O=C(Cn1nc(-c2ccccc2)ccc1=O)NCCN1CCN(Cc2ccccc2)CC1
active: potentiation [15] 13%
inactive: outcome [1] | outcome [2] | outcome [3] | outcome [4] | outcome [5] | outcome [6] | outcome [7] | outcome [8] | outcome [9] | outcome [10] | outcome [11] | outcome [12] | outcome [13] | outcome [14] | outcome [16] | outcome [17]

COc1ccc(OCC(=O)NC2CCCN(Cc3ccc(Cl)cc3)C2)cc1 (stereo not given)
inactive: outcome [1] | outcome [2] | outcome [4] | outcome [5] | outcome [6] | outcome [7] | outcome [8] | outcome [9] | outcome [10] | outcome [11] | outcome [12] | outcome [13] | outcome [14] | outcome [16] | outcome [17]
active: potentiation [3] 26% | potentiation [15] 15.2%

O=C(CN1CCCN(S(=O)(=O)c2ccc(F)cc2)CC1)Nc1ccccc1Br
inactive: outcome [1] | outcome [2] | outcome [3] | outcome [4] | outcome [6] | outcome [7] | outcome [8] | outcome [9] | outcome [10] | outcome [11] | outcome [12] | outcome [13] | outcome [14] | outcome [15] | outcome [16] | outcome [17]
active: inhibition [5] 70%

C=CCNC(=S)N/N=C/c1ccc(C(C)(C)C)cc1
active: inhibition [5] 79% | inhibition [6] 41%
inactive: outcome [1] | outcome [2] | outcome [3] | outcome [4] | outcome [7] | outcome [8] | outcome [9] | outcome [10] | outcome [11] | outcome [12] | outcome [13] | outcome [14] | outcome [15] | outcome [16] | outcome [17]

COc1cc(OC)c2c(-c3ccccc3)cc(=O)oc2c1C(CCN1CCCCC1)c1ccc(N(C)C)cc1 (stereo not given)
inactive: outcome [2] | outcome [3] | outcome [4] | outcome [5] | outcome [6] | outcome [7] | outcome [8] | outcome [9] | outcome [10] | outcome [11] | outcome [12] | outcome [14] | outcome [15] | outcome [16] | outcome [17]
active: activation [1] 82% | activation [13] 38.3%

CNc1oc(-c2ccccc2Cl)nc1P(=O)(c1ccccc1)c1ccccc1
inactive: outcome [1] | outcome [2] | outcome [3] | outcome [4] | outcome [5] | outcome [6] | outcome [7] | outcome [8] | outcome [9] | outcome [10] | outcome [11] | outcome [12] | outcome [13] | outcome [14] | outcome [15] | outcome [16] | outcome [17]

O=C1Cc2ccccc2Sc2c(OCCN3CCCCC3)cccc21
inactive: outcome [1] | outcome [2] | outcome [3] | outcome [4] | outcome [5] | outcome [6] | outcome [7] | outcome [8] | outcome [9] | outcome [10] | outcome [11] | outcome [12] | outcome [13] | outcome [14] | outcome [15] | outcome [16] | outcome [17]

CCOC(=O)C1NN=C(C(=O)c2ccccc2)C1c1ccc(Cl)cc1 (stereo not given)
inactive: outcome [1] | outcome [2] | outcome [3] | outcome [4] | outcome [5] | outcome [6] | outcome [7] | outcome [8] | outcome [9] | outcome [10] | outcome [11] | outcome [12] | outcome [13] | outcome [14] | outcome [15] | outcome [16] | outcome [17]

CC(C)CCOc1ccc(C(=O)NCC(c2ccco2)N(C)C)cc1 (stereo not given)
active: inhibition [5] 89%
inactive: outcome [1] | outcome [2] | outcome [3] | outcome [4] | outcome [6] | outcome [7] | outcome [8] | outcome [9] | outcome [10] | outcome [11] | outcome [12] | outcome [13] | outcome [14] | outcome [15] | outcome [16] | outcome [17]

O=C(COC(=O)c1ccccc1C(=O)N1CCN(c2ccccc2)CC1)Nc1ccc(F)cc1
inactive: outcome [1] | outcome [2] | outcome [3] | outcome [5] | outcome [6] | outcome [7] | outcome [8] | outcome [9] | outcome [10] | outcome [11] | outcome [12] | outcome [13] | outcome [14] | outcome [16] | outcome [17]
active: potentiation [4] 16% | potentiation [15] 50.1%

CCN(C(=O)c1cc2c(s1)-c1ccccc1OC2)c1cc(OC)ccc1OC
inactive: outcome [1] | outcome [2] | outcome [3] | outcome [4] | outcome [5] | outcome [6] | outcome [7] | outcome [8] | outcome [9] | outcome [10] | outcome [11] | outcome [12] | outcome [13] | outcome [14] | outcome [15] | outcome [16] | outcome [17]
